According to PubChem BioAssay:
Calls of active or inactive are those of the source. Rule as the data show it, unless noted: active = inhibition above about 42%; inactive = the rest.

system: not listed separately; test: StAR promoter reporter inhibitors, counter-screen for LRH-1 inverse agonist project, cell-based, luminescence, high throughput (AID 651611; in the data active = inhibition above about 28%); conditions: StAR promoter luciferase reporter counterscreen, at 3.6 µM, active compounds read high

| SMILES | inhibition |
| --- | --- |
| NC(=O)C1CCN(C(=O)COc2ccc3c4c(c(=O)oc3c2)CCC4)CC1 | 5.21% (inactive) |
| O=C(CCl)Nc1cccc2ncccc12 | 55.6% (active) |
| CCCc1cc(=O)oc2cc(OCC(=O)NCc3ccccn3)ccc12 | 10.6% (inactive) |
| Cc1ccc(N2CC(C(=O)Nc3nc4ccc(S(C)(=O)=O)cc4s3)CC2=O)cc1 (stereo not given) | 12.4% (inactive) |
| O=C(Nc1cccc(NC(=O)c2ccccc2Cl)c1)c1ccc([N+](=O)[O-])o1 | 33.1% (active) |
| Cc1nc2ccc(NS(=O)(=O)c3ccc4c(c3)OCCO4)cc2s1 | 7.73% (inactive) |
| Cc1cc2ccccn2c1C(=O)c1cccc([N+](=O)[O-])c1 | 10.1% (inactive) |
| O=C(C(Cl)c1ccccc1)N1CCOCC1 (stereo not given) | 5.9% (inactive) |
| CC(NC(=O)CCl)c1ccc(Cl)c(Cl)c1 (stereo not given) | 32.8% (active) |
| O=C(COc1ccc2c3c(c(=O)oc2c1)CCCC3)NCCCN1CCOCC1 | 14.4% (inactive) |
| OC(c1ccc2ccccc2n1)c1c(Cl)cccc1Cl (stereo not given) | 12.8% (inactive) |
| COc1ccc(-c2nnnn2-c2ccccc2OC)cc1 | 8.71% (inactive) |
| CCOC(=O)C1CCN(Cc2cc(Cl)c3ccccc3c2O)CC1 | 1.44% (inactive) |
| Cn1c(SCC(=O)Nc2ccc(N3CCOCC3)cc2)nnc1-c1ccccc1 | 0.41% (inactive) |
| COCc1cc(C)n(CC(=O)Nc2ccc(N3CCOCC3)c(Cl)c2)c(=O)c1C#N | -4.28% (inactive) |
| COc1cccc(C(=O)COc2cccc(NC(=O)c3cccc([N+](=O)[O-])c3)c2)c1 | 14.4% (inactive) |
| COc1ccccc1Cc1c(-c2ccc(OC)c(OC)c2)nc2c3ccccc3ccn12 | 8.86% (inactive) |
| COC(=O)CC1(C(=O)OC)Oc2ccc(Br)cc2C(=O)N1c1cc(Cl)c(Cl)cc1Cl (stereo not given) | 12.1% (inactive) |
| O=C(CN1C(=O)C(c2ccc(F)cc2)=NC12CCCC2)Nc1ccc(F)cc1 | 23.4% (inactive) |
| CCCc1cc(=O)n2nc(N3CCC(C(=O)N4CCN(c5ccc(OC)cc5)CC4)CC3)sc2n1 | 12.6% (inactive) |

| SMILES | inhibition |
| --- | --- |
| COc1ccc(NC(=S)NCCc2ccc(F)cc2)c(OC)c1 | 7.84% (inactive) |
| O=C(CCl)NCCN1C(=O)S/C(=C\c2cccnc2)C1=O | 10.2% (inactive) |
| CCN1CCN(c2ccc(S(=O)(=O)N3CCCCC3)cc2NC(=O)/C=C/c2ccc([N+](=O)[O-])cc2)CC1 | 0.06% (inactive) |
| CC(=O)Nc1cc(-c2ccc(F)cc2)cn2c(-c3ccc(S(C)(=O)=O)cc3)cnc12 | 12.6% (inactive) |
| c1ccc(Oc2nc(-c3cccnc3)nc3ccccc23)cc1 | 10.6% (inactive) |
| CCOC(=O)N1CCN(C(=O)CSc2nc3c([nH]c4ccccc43)c(=O)n2CC)CC1 | 36.3% (active) |
| CCOc1ccc(S(=O)(=O)Nc2nc3ccccc3nc2N2CCN(C)CC2)cc1 | -10.8% (inactive) |
| COc1ccc(N2CCN(C(=O)CSc3nnc(-c4cc5ccccc5cc4O)n3C)CC2)cc1 | 19.8% (inactive) |
| O=C(Nc1nc2c(Cl)cccc2s1)c1ccc([N+](=O)[O-])o1 | 10.3% (inactive) |
| Cc1onc(-c2cccc(Cl)c2Cl)c1C(=O)O/N=C(\N)c1ccc([N+](=O)[O-])o1 | 11.8% (inactive) |
| CC(=O)N1CCN(c2ccccc2NC(=O)c2cc3ccccc3o2)CC1 | 9.44% (inactive) |
| CCCOc1ccc(Cn2cnc3ccccc32)cc1 | 5.08% (inactive) |
| Cc1ccc(-c2csc(NC(=O)c3ccc([N+](=O)[O-])o3)n2)cc1 | 3.07% (inactive) |
| O=C(Nc1ccccc1Cl)c1ccc([N+](=O)[O-])o1 | 29.4% (active) |
| Nc1ccc(C(=O)NN2C(=O)[C@H](Cl)C2c2ccc(Cl)cc2)cc1 (stereo not given in full) | 8.81% (inactive) |
| Cc1ccc(S(=O)(=O)Nc2ccc3c(c2)n(C)c(=O)n3C)cc1 | 40.1% (active) |
| COc1ccc(C2=Nn3c(nnc3-c3ccncc3)SC2)cc1OC | 24.5% (inactive) |
| O=C(NCc1cccnc1)c1ccc([N+](=O)[O-])o1 | 16.3% (inactive) |
| COc1cccc2c1C(=O)c1c(O)c3c(c(O)c1C2=O)C[C@@](O)(C(C)=O)C[C@@H]3O[C@H]1C[C@H](N)[C@H](O)[C@H](C)O1 | 76.5% (active) |
| COc1ccc(/C=N/OCC(=O)NC(c2ccccc2)c2ccccc2)cc1OC | 30.5% (active) |

target: Nuclear receptor subfamily 5 group A member 2 (Homo sapiens) (UniProt O00482); test: NR5A2 activity suppression in reporter cells – cell-based, luminescence, confirmation (AID 651613); conditions: cell-based LRH-1 luciferase reporter, inverse agonism; at 3.6 µM; active compounds read high;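 also: HEK293T cells co-transfected with LRH-1 and StAR promoter luciferase reporter; 0% = vehicle wells and 100% = parental cells lacking receptor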
Sequence (O00482 whole entry, looked up): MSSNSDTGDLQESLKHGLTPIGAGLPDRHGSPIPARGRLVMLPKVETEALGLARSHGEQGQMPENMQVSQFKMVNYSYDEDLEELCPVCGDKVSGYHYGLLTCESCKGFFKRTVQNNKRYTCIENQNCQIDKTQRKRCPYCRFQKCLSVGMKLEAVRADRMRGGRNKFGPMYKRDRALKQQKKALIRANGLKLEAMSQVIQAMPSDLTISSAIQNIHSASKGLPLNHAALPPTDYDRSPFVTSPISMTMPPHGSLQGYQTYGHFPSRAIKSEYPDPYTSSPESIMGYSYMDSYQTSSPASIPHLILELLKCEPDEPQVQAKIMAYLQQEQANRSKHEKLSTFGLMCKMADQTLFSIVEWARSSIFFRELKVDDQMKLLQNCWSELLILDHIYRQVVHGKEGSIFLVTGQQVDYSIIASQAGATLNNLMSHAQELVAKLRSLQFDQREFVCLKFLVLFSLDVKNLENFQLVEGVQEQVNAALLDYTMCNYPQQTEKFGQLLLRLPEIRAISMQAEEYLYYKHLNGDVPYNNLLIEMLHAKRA

| SMILES | inhibition |
| --- | --- |
| NC(=O)C1CCN(C(=O)COc2ccc3c4c(c(=O)oc3c2)CCC4)CC1 | 42.7% (active) |
| O=C(CCl)Nc1cccc2ncccc12 | 61.7% (active) |
| CCCc1cc(=O)oc2cc(OCC(=O)NCc3ccccn3)ccc12 | 55.5% (active) |
| Cc1ccc(N2CC(C(=O)Nc3nc4ccc(S(C)(=O)=O)cc4s3)CC2=O)cc1 (stereo not given) | 52.6% (active) |
| O=C(Nc1cccc(NC(=O)c2ccccc2Cl)c1)c1ccc([N+](=O)[O-])o1 | 58.8% (active) |
| Cc1nc2ccc(NS(=O)(=O)c3ccc4c(c3)OCCO4)cc2s1 | 56.4% (active) |
| Cc1cc2ccccn2c1C(=O)c1cccc([N+](=O)[O-])c1 | 44% (active) |
| O=C(C(Cl)c1ccccc1)N1CCOCC1 (stereo not given) | 56.5% (active) |
| CC(NC(=O)CCl)c1ccc(Cl)c(Cl)c1 (stereo not given) | 69.4% (active) |
| O=C(COc1ccc2c3c(c(=O)oc2c1)CCCC3)NCCCN1CCOCC1 | 44.6% (active) |
| OC(c1ccc2ccccc2n1)c1c(Cl)cccc1Cl (stereo not given) | 42.7% (active) |
| COc1ccc(-c2nnnn2-c2ccccc2OC)cc1 | 53.8% (active) |
| CCOC(=O)C1CCN(Cc2cc(Cl)c3ccccc3c2O)CC1 | 10.1% (inactive) |
| Cn1c(SCC(=O)Nc2ccc(N3CCOCC3)cc2)nnc1-c1ccccc1 | 46.2% (active) |
| COCc1cc(C)n(CC(=O)Nc2ccc(N3CCOCC3)c(Cl)c2)c(=O)c1C#N | 40.5% (inactive) |
| COc1cccc(C(=O)COc2cccc(NC(=O)c3cccc([N+](=O)[O-])c3)c2)c1 | 62.4% (active) |
| COc1ccccc1Cc1c(-c2ccc(OC)c(OC)c2)nc2c3ccccc3ccn12 | 40.2% (inactive) |
| COC(=O)CC1(C(=O)OC)Oc2ccc(Br)cc2C(=O)N1c1cc(Cl)c(Cl)cc1Cl (stereo not given) | 58.5% (active) |
| O=C(CN1C(=O)C(c2ccc(F)cc2)=NC12CCCC2)Nc1ccc(F)cc1 | 52.2% (active) |
| CCCc1cc(=O)n2nc(N3CCC(C(=O)N4CCN(c5ccc(OC)cc5)CC4)CC3)sc2n1 | 56.5% (active) |

| SMILES | inhibition |
| --- | --- |
| COc1ccc(NC(=S)NCCc2ccc(F)cc2)c(OC)c1 | 10.5% (inactive) |
| O=C(CCl)NCCN1C(=O)S/C(=C\c2cccnc2)C1=O | 55.9% (active) |
| CCN1CCN(c2ccc(S(=O)(=O)N3CCCCC3)cc2NC(=O)/C=C/c2ccc([N+](=O)[O-])cc2)CC1 | 61.8% (active) |
| CC(=O)Nc1cc(-c2ccc(F)cc2)cn2c(-c3ccc(S(C)(=O)=O)cc3)cnc12 | 51.4% (active) |
| c1ccc(Oc2nc(-c3cccnc3)nc3ccccc23)cc1 | 57.3% (active) |
| CCOC(=O)N1CCN(C(=O)CSc2nc3c([nH]c4ccccc43)c(=O)n2CC)CC1 | 63.7% (active) |
| CCOc1ccc(S(=O)(=O)Nc2nc3ccccc3nc2N2CCN(C)CC2)cc1 | 27.2% (inactive) |
| COc1ccc(N2CCN(C(=O)CSc3nnc(-c4cc5ccccc5cc4O)n3C)CC2)cc1 | 59% (active) |
| O=C(Nc1nc2c(Cl)cccc2s1)c1ccc([N+](=O)[O-])o1 | 65.3% (active) |
| Cc1onc(-c2cccc(Cl)c2Cl)c1C(=O)O/N=C(\N)c1ccc([N+](=O)[O-])o1 | 69.7% (active) |
| CC(=O)N1CCN(c2ccccc2NC(=O)c2cc3ccccc3o2)CC1 | 43.5% (active) |
| CCCOc1ccc(Cn2cnc3ccccc32)cc1 | 54.6% (active) |
| Cc1ccc(-c2csc(NC(=O)c3ccc([N+](=O)[O-])o3)n2)cc1 | 57.5% (active) |
| O=C(Nc1ccccc1Cl)c1ccc([N+](=O)[O-])o1 | 63.9% (active) |
| Nc1ccc(C(=O)NN2C(=O)[C@H](Cl)C2c2ccc(Cl)cc2)cc1 (stereo not given in full) | 43.1% (active) |
| Cc1ccc(S(=O)(=O)Nc2ccc3c(c2)n(C)c(=O)n3C)cc1 | 48.8% (active) |
| COc1ccc(C2=Nn3c(nnc3-c3ccncc3)SC2)cc1OC | 48% (active) |
| O=C(NCc1cccnc1)c1ccc([N+](=O)[O-])o1 | 62.7% (active) |
| COc1cccc2c1C(=O)c1c(O)c3c(c(O)c1C2=O)C[C@@](O)(C(C)=O)C[C@@H]3O[C@H]1C[C@H](N)[C@H](O)[C@H](C)O1 | 104% (active) |
| COc1ccc(/C=N/OCC(=O)NC(c2ccccc2)c2ccccc2)cc1OC | 72.7% (active) |
